Assay in all cases: glycan array binding signal (z-score within array); higher = stronger binding
Common to all, as to details: glycan notation: IUPAC condensed, linker removed

The target in assay [1] is Fuc(a1-2)Gal(b1-4)GlcNAc. The method in brief: (§1)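 Columns mapping to the same glycan were averaged after glycan names were converted to IUPAC-condensed notation. The data come from 3228 arrays in the Consortium for Functional Glycomics database, limited to those with an available protein sequence. Binding is reported as a within-array Z-score averaged across arrays of one protein sequence and across linkers.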

Assay [2] deals with Fuc(a1-2)Gal6S(b1-4)GlcNAc. The method in brief:
as §1

Assay [3] deals with Fuc(a1-3)[Gal3S(b1-4)]Glc. The method in brief: as §1
Assay [4] addresses Gal(a1-3)Gal(b1-3)Glc. In a few lines: as §1
Assay [5] addresses Gal(a1-4)GlcNAc. In a few lines:
as §1

The target in assay [6] is Gal(a1-6)Glc. The method in brief: as §1
Assay [7] deals with Gal(b1-3)Gal. The method in brief:
as §1

Assay [8] concerns the target Gal(b1-3)GalNAc(b1-3)Gal(b1-4)GlcNAc. In a few lines: as §1
For assay [9], the target named is Gal(b1-4)GlcNAc(b1-2)Man(a1-3)[Gal(b1-4)GlcNAc(b1-2)Man(a1-6)]Man(b1-4)GlcNAc(b1-4)GlcNAc. In a few lines: as §1
Assay [10] concerns the target Gal3S(b1-4)Glc6S. In a few lines:
as §1

The target in assay [11] is Gal3S(b1-4)GlcNAc. The method in brief: as §1
The target in assay [12] is Gal3S(b1-4)GlcNAc6S. The method in brief:
as §1

For assay [13], the target named is Gal3S6S(b1-4)GlcNAc6S. In a few lines: as §1
The target of assay [14] is Gal6S(b1-4)Glc6S. The method in brief: as §1
Assay [15] deals with GalNAc(b1-3)Gal(a1-4)Gal(b1-4)GlcNAc. The method in brief: as §1
For assay [16], the target named is Glc(b1-4)Glc. In a few lines: as §1
Assay [17] concerns the target GlcNAc(b1-4)GlcNAc(b1-4)GlcNAc(b1-4)GlcNAc(b1-4)GlcNAc(b1-4)GlcNAc. The method in brief:
as §1

Assay [18] concerns the target Man(a1-3)[Man(a1-6)]Man(b1-4)GlcNAc(b1-4)GlcNAc. The method in brief: as §1
In assay [19] the target is Man(b1-4)GlcNAc. The method in brief:
as §1

Assay [20] addresses Neu5Ac(a2-3)Gal(b1-3)GalNAc. The method in brief: as §1
The target of assay [21] is Neu5Ac(a2-3)Gal(b1-4)GlcNAc(b1-3)Gal(b1-4)GlcNAc. In a few lines: as §1
Assay [22] has as its target Neu5Ac(a2-3)Gal(b1-4)GlcNAc(b1-6)[Gal(b1-3)]GalNAc. In a few lines:
as §1

Assay [23] deals with Neu5Ac(a2-3)Gal(b1-4)GlcNAc6S. In a few lines: as §1
For assay [24], the target named is Neu5Ac(a2-3)Gal(b1-4)[Fuc(a1-3)]GlcNAc(b1-3)Gal. In a few lines:
as §1

In assay [25] the target is Neu5Ac(a2-8)Neu5Ac(a2-3)Gal(b1-4)Glc. The method in brief: as §1
Assay [26] has as its target Neu5Ac(a2-8)Neu5Ac(a2-3)[GalNAc(b1-4)]Gal(b1-4)Glc. In a few lines: as §1
The target of assay [27] is Neu5Gc(a2-3)Gal(b1-3)GlcNAc. In a few lines: as §1
The target in assay [28] is Neu5Ac(a2-6)Gal(b1-4)GlcNAc. In a few lines: as §1
Assay [29] addresses Neu5Ac(a2-6)Gal(b1-4)GlcNAc(b1-2)Man(a1-3)[Man(a1-6)]Man(b1-4)GlcNAc(b1-4)GlcNAc. The method in brief: as §1
Assay [30] addresses Neu5Ac(a2-6)Gal(b1-4)GlcNAc(b1-3)Gal(b1-4)GlcNAc. The method in brief:
as §1

For assay [31], the target named is Neu5Gc(a2-3)Gal(b1-3)[Fuc(a1-4)]GlcNAc. In a few lines: as §1

This is one part of a sample in which the strongest signals are shown more often than they occur.

B1: FBG4 (Homo sapiens), Q96EF6 (protein)
chain: MGARLSRRRLPADPSLALDALPPELLVQVLSHVPPRSLVTRCRPVCRAWRDIVDGPTVWLLQLARDRSAEGRALYAVAQRCLPSNEDKEEFPLCALARYCLRAPFGRNLIFNSCGEQGFRGWEVEHGGNGWAIEKNLTPVPGAPSQTCFVTSFEWCSKRQLVDLVMEGVWQELLDSAQIEICVADWWGARENCGCVYQLRVRLLDVYEKEVVKFSASPDPVLQWTERGCRQVSHVFTNFGKGIRYVSFEQYGRDVSSWVGHYGALVTHSSVRVRIRLS
With B1, the “glycan array binding signal (z-score)” value in [1] was -0.263; in assay [2] it was -0.475; in [3], -0.408; in assay [4], -0.259; in assay [5], -0.495; in [6], 1.59. Moreover, the “glycan array binding signal (z-score)” value was -0.536 in assay [7]; -0.307 in assay [8]; 0.176 in assay [9]; 2.36 in [10]; 0.201 in assay [11]; 2.01 in assay [12]. Further, the “glycan array binding signal (z-score)” value in assay [13] was 6.42; in assay [14] it was 3.24; in assay [15] it was -0.171; in [16], 0.332; in assay [17], 1.31; in assay [18], 0.275. Further, the “glycan array binding signal (z-score)” value in assay [19] is -0.448; in assay [20], -0.559; in assay [21], -0.49; in assay [22] it was -0.301; in assay [23], 0.103; in [24], -0.522. Moreover, the entries for the “glycan array binding signal (z-score)” value in assay [25], in assay [26] and in assay [27] were -0.41, -0.266 and -0.432, respectively.

B2: Tachylectin-2 (Tachypleus tridentatus), TAL2_TACTR (protein)
chain: VGGESMLRGVYQDKFYQGTYPQNKNDNWLARATLIGKGGWSNFKFLFLSPGGELYGVLNDKIYKGTPPTHDNDNWMGRAKKIGNGGWNQFQFLFFDPNGYLYAVSKDKLYKASPPQSDTDNWIARATEIGSGGWSGFKFLFFHPNGYLYAVHGQQFYKALPPVSNQDNWLARATKIGQGGWDTFKFLFFSSVGTLFGVQGGKFYEDYPPSYAHDNWLARAKLIGNGGWDDFRFLFF
As for B2, the “glycan array binding signal (z-score)” value in assay [23] was -0.232; in assay [28] it was -0.176; in assay [29], -0.295; in assay [30] it was -0.249; in assay [31] it was -0.316.
